According to the supplement of paper PMC10503962:

test system: Trichuris muris adult worms; assay: mean motility score (Paragon pixel variance) of adult worms (arbitrary units); higher = more motile worms, i.e. less anthelmintic effect; extreme values may be limits of the assay; conditions: 100 µM; 24 h
How it was run: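 Single adult Trichuris muris worms, recovered from infected NOD SCID mice, were exposed to drug at 100 μM (1% v/v DMSO) in 100 μL RPMI-1640 with antibiotics in 96-well plates for 24 h at 37°C and 5% CO2. The plates were then filmed on an automated phenotyping platform. The motility score was calculated through Paragon pixel-variance analysis and averaged across replicate wells, with three worms in three wells per drug on three separate occasions.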

SMILES | mean motility score
CCCCOc1ccc(C(=O)CCN2CCCCC2)cc1.Cl [dyclonine hydrochloride] | 3270
COc1cc2nc(N3CCN(C(=O)C4CCCO4)CC3)nc(N)c2cc1OC.Cl (stereo not drawn) [terazosin hydrochloride] | 2970
COC(=O)C1=C(C)NC(C)=C(C(=O)OC)C1c1ccccc1[N+](=O)[O-] [nifedipine] | 1260
